# Measured values taken from PubChem BioAssay AID2130 (The Scripps Research Institute Molecular Screening Center, 2009).
# Hit rate of the full screen: of about 320,000 compounds, about 1,700 (0.53%) were called active. Only a selection was taken, and actives are over-represented in it overall. Values without a mark were called inactive.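 How the source made its calls: active means inhibition above the campaign mean of all compounds plus 3 SD (cut at about 26% in these data); inactive means the rest.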
# Target: Protein phosphatase methylesterase 1 (Homo sapiens) (UniProt Q9Y570)
# Sequence (Q9Y570 whole entry, looked up): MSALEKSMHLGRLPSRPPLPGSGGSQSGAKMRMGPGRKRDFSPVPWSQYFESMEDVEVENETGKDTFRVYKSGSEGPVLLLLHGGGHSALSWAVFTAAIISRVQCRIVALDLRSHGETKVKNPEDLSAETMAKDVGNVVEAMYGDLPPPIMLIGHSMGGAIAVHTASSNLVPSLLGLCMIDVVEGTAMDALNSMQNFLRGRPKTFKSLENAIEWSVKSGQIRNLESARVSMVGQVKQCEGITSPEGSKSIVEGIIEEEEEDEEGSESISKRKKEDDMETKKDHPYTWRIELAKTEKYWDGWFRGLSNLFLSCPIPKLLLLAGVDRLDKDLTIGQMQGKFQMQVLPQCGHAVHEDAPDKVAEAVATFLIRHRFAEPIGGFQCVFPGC
# Assay: human PME-1 methylesterase blockers – biochemical, fluorescence polarization, FP-Rh probe, HTS, primary screen (AID 2130);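 further: competitive labeling of PME-1 active site by serine hydrolase directed probe; 0% = PME-1 with DMSO and 100% = wells lacking PME-1 enzyme; inhibitors block probe labeling so polarization falls and inhibition rises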
# Settings: recombinant PME-1, FP-Rh probe fluorescence polarization; at 5.9 µM; hits give high values
row,Compound,inhibition
1,COc1ccc(NC(=O)CCCNC(=O)Cn2cnc3sc4c(c3c2=O)CCCC4)cc1OC,3.69%
2,Cc1ccccc1N1CC(C(=O)Nc2ccc3c(c2)OCO3)CC1=O (stereo not given),0.7%
3,O=C(NNc1c2ccccc2nc2ccccc12)c1cc2ccccc2cc1O,76.5% (active)
4,Cc1c(C(=O)N2CCCC2)c(S(=O)(=O)NCC(C)c2ccccc2)c(C)n1C (stereo not given),4.76%
5,Cc1nc(NC(=O)c2cccc(Cl)c2)sc1-c1csc(Nc2cccc(Cl)c2)n1,32.1% (active)
6,CCOc1cc(C(=O)Nc2c(C)ccc3nsnc23)cc(OCC)c1OCC,-3.07%
7,CC(=O)NC1=NN(C(C)=O)C(C)(c2ccc(Cl)s2)S1 (stereo not given),-1.89%
8,Cc1cccc(-c2nc(Nc3ccc(O)cc3)c3ccccc3n2)c1,30.6% (active)
9,COc1ccccc1C1C(C(N)=O)=C(C)Nc2nc(CCCO)nn21 (stereo not given),-0.55%
10,Cc1ccc(Cn2nnc3c(=O)[nH]c(C4CCN(S(=O)(=O)/C=C/c5ccccc5)CC4)nc32)cc1,31.4% (active)
11,CC(=O)c1ccc(OCC(O)CN2CCN(S(=O)(=O)c3cccc(Br)c3)CC2)cc1 (stereo not given),7.43%
12,CN(CCc1ccccn1)S(=O)(=O)c1ccc2c3c(cccc13)C(=O)N2,7.3%
13,O=C(Nc1ccccc1C(=O)N1CCOCC1)c1ccc(Cl)cc1,-4.46%
14,CCOC(=O)c1c(C)oc(C)c(C(=O)OCC)c1=O,2.67%
15,Cc1ccc(-c2ccnc3[nH]n(-c4ccccc4)c(=O)c23)cc1,-2.99%
16,O=c1[nH]c2cccnc2n1-c1ccc([N+](=O)[O-])cc1,5.31%
17,COc1ccc(/C=N/Nc2nc3ccccc3o2)cc1OC,23.1%
18,Oc1ccc(C2Nc3cccc4cccc(c34)N2)cc1,53.6% (active)
19,Nc1nc(CC(=O)CSc2ccc(Cl)cc2)nc(Nc2ccc(F)cc2)n1,0.37%
20,N#C/C(=C/c1ccc(N2CCCCC2)o1)C(=O)NCCc1c[nH]c2ccccc12,31.4% (active)
21,FC(F)(F)c1nc2ccccc2nc1N/N=C/c1ccc(Cl)cc1,2.4%
22,COc1cc2ccccc2cc1C(=O)Nc1ccc(NC(=O)c2cccs2)cc1,-34%
23,COc1ccc(NC(=O)[C@H](NC(=O)[C@@H]2Cc3ccccc3CN2)c2ccccc2)cc1,-3.82%
24,COc1ccc(C2Nc3ccccc3C(=O)N2Cc2ccccc2)cc1Cn1nnc2ccccc21 (stereo not given),8.54%

row,Compound,inhibition
1,Cc1nc(N=C(N)N)nc2c(C)cccc12,-4.31%
2,CN(Cc1c(F)cccc1Cl)S(=O)(=O)c1cccs1,4.21%
3,CCOC(=O)c1ccc(NC(=O)c2cc(=O)[nH]c3ccccc23)cc1,-7.83%
4,O=C(NC(=S)Nc1ncccn1)c1ccccc1Br,-6.82%
5,COc1ccc(N2C(=O)c3ccccc3NC2c2ccc(OC)c(CN3CCOCC3)c2)cc1 (stereo not given),-3.55%
6,Cc1ccc2nc(SCC(=O)N3CCN(c4ccccc4)CC3)nc(=O)n2c1,11.8%
7,COC(=O)c1ccc(CN2C(=O)NC(c3ccccc3)(c3ccccc3)C2=O)o1,0.13%
8,CC(=O)Nc1cccc(Nc2nc(-c3cccs3)nc3ccccc23)c1,-31.9%
9,COc1ccc(Nc2nc(-c3cccnc3)nc3ccccc23)cn1,0.55%
10,C/C=C/C(=O)Nc1ccc(N2CCN(c3ccc(C(F)(F)F)cn3)CC2)nc1,-7.12%
11,CCCCCN(C(=O)CCC(=O)OCCOc1ccc(OC)cc1)c1c(N)n(CCCC)c(=O)[nH]c1=O,-1.09%
12,CC[N+](C)(CC)CCC[n+]1c(-c2ccccc2)c2cc(N)ccc2c2ccc(N)cc21,54.4% (active)
13,Cc1cc(C(=O)OCC(=O)Nc2ccc(F)c(F)c2)c(C)o1,-2.42%
14,COc1ccc(C(=O)Nc2ccccc2C(=O)N/N=C/c2ccc(O)c(OC)c2)cc1,33.6% (active)
15,COC(C(=O)Nc1ccc(C(C)=O)cc1)c1ccccc1 (stereo not given),-5.79%
16,Cc1cc(C)c(C)c(S(=O)(=O)Nc2ccc(O)cc2)c1C,6%
17,COc1cccc(CNC(=O)CN2C(=O)NC(Cc3ccccc3)(c3ccccc3)C2=O)c1 (stereo not given),-2.37%
18,CCOC(=O)c1ccc(Nc2cc3ccccc3c(=O)[nH]2)cc1,51.5% (active)
19,Oc1ccc(/C=N/Nc2nc(-c3ccccc3F)nc3ccccc23)c(O)c1,55% (active)
20,CCOC(=O)C1Sc2[nH]c(=O)sc2C(c2ccc(Cl)cc2)C1C(=O)OCC (stereo not given),9.44%
21,FC(F)(F)c1cccc(-c2nc(COc3ccc(Cl)cc3Cl)no2)c1,-0.04%
22,COc1ccccc1-c1sc2ccccc2c1-c1ccc(Br)nc1,-9.82%
23,O=C(Oc1ccc([N+](=O)[O-])cc1)c1ccc(Cl)c(S(=O)(=O)N2CCCCC2)c1,-1.4%
24,COc1cnn(-c2ccc([N+](=O)[O-])cc2)c(=O)c1Cl,-4.7%

row,Compound,inhibition
1,COc1cccc(NC(=O)Nc2nnc(N3CCCCC3C)s2)c1 (stereo not given),43.8% (active)
2,Oc1c(Cl)cc(Cl)c(Cl)c1Cc1c(O)c(Cl)cc(Cl)c1Cl,27% (active)
3,CCOc1ccc2nc(NC(=O)CSc3nc4c(c(=O)n(C)c(=O)n4C)n3CC)sc2c1,1.27%
4,COc1ccc(CN(Cc2ccc(OC)cc2)C(=O)c2cccs2)cc1,4.18%
5,CC(C)CCOc1ccc(C(=O)C[N+]2(C)CCOCC2)cc1,1.1%
6,Cc1ccc(C2C3=C(Nc4[nH]n(-c5ccccc5)c(=O)c42)c2ccccc2C3=O)cc1 (stereo not given),36.4% (active)
7,COc1ccc(CC(NC(C)=O)C(=O)NC2CCN(C(=O)Nc3ccc(C#N)cc3)CC2)cc1OC (stereo not given),2.43%
8,COc1ccc2nc(NC(=O)c3ccc(Br)s3)sc2c1,-12.8%
9,CCOC(=O)[C@H]1CCC[C@@H](NS(=O)(=O)c2ccc(NC(C)=O)cc2)C1,1.52%
10,Cc1ccc(-c2ccnc3nc(Sc4ncc(C(F)(F)F)cc4Cl)nn23)cc1,-0.19%
11,Cc1cc(C)cc(NC(=S)NCCc2c[nH]c3ccccc23)c1,26.7% (active)
12,COc1ccc(Cn2nnc3c(=O)[nH]c(C4CCN(C(=O)c5ccccc5Cl)CC4)nc32)cc1,10.2%
13,CCN1CCN(C(=O)N[C@@H](C(=O)N[C@@H]2C(=O)N3C(C(=O)O)=C(CSc4nnnn4C)CS[C@H]23)c2ccc(O)cc2)C(=O)C1=O,1.33%
14,COc1cc(/C=N\Nc2nc(-c3cccs3)c(NC(C)=O)s2)ccc1O,7.62%
15,O=C(Nc1ccc(C(F)(F)F)cc1)c1cccc(-n2cnnn2)c1,-9.13%
16,CCOc1ccc(S(=O)(=O)N(CC(=O)NCC(F)(F)F)Cc2ccco2)cc1,-1.32%
17,CCc1ccccc1OCC(=O)Nc1ccc(C)c(S(=O)(=O)N2CCCCCC2)c1,-30.7%
18,CN(Cc1ccccc1)C(=O)c1ccc(NC2=NC3CS(=O)(=O)CC3S2)cc1 (stereo not given),0.07%
19,CSc1ncccc1C(=O)N1CCCC(CCC(=O)NCc2ccccc2F)C1 (stereo not given),-3.09%
20,Cc1ccc(NC(=O)Cc2nnc(SCC(=O)Nc3nncs3)n2C)cc1,5.14%
21,CCCOc1ccc(CNC(=O)C2CCN(c3nn4c(=O)cc(C)nc4s3)CC2)cc1,-0.67%
22,CCO[C@H]1OC(C(=O)N2CCN(Cc3ccccc3)CC2)=C[C@@H](c2cn(C(C)=O)c3ccccc23)[C@@H]1CCCO,10.4%
23,O=C(NCc1cccs1)C1CCN(S(=O)(=O)c2ccc(Cl)cc2)CC1,49.3% (active)
24,CCCc1cc(-c2nc(-c3ccc(C)cc3)cs2)ccn1,-6.39%

row,Compound,inhibition
1,CCc1nc2nc(C)c(NS(=O)(=O)c3ccc4c(c3)CCCC4)c(=O)n2[nH]1,3.49%
2,COc1cc(NS(=O)(=O)c2ccc(NC(=O)c3ccc([N+](=O)[O-])cc3)cc2)ncn1,4.2%
3,COc1cc(/C=N/Nc2nc3ccccc3s2)ccc1O,45.3% (active)
4,Cc1ccccc1CCN(CC(=O)NC1CCCCC1)C(=O)c1csnn1,3.53%
5,COc1ccc(CN2CCCC(C(=O)c3ccc(Cl)cc3)C2)cc1Cn1cncn1 (stereo not given),4.9%
6,Clc1ccc(-c2cc(COc3ccccc3)no2)cc1Cl,-8.92%
7,COc1ccccc1OCCn1c(SCC(N)=O)nc2ccccc21,-4.12%
8,Cc1cc(OC(=O)c2ccc(OC(C)C)cc2)c([N+](=O)[O-])c(=O)[nH]1,-4.45%
9,O=c1nc(N2CCOCC2)nc2n1CCO2,0.45%
10,O=C(Nc1ccnn1C1CCN(Cc2cccc(OCCO)c2)CC1)C1CCCC1,4.32%
11,COC(=O)[C@H](C)NC(=O)Nc1ccc(OC(F)(F)F)cc1,0.46%
12,C=CCn1cc(-c2cccc(C(F)(F)F)c2)cc(C#N)c1=O,1.51%
13,Cc1ccc(-n2c(SCC(=O)N3CCC(C(=O)O)CC3)nc3ccccc3c2=O)cc1C,5.62%
14,COc1ccccc1N1CCN(/N=C/c2ccc(O)cc2O)CC1,2.94%
15,CC(=O)N1CC[n+]2c(-c3ccc([N+](=O)[O-])cc3)csc21,-1.65%
16,COc1ccc(C(=O)OC(C)C(=O)NC2CCCC2)cc1S(=O)(=O)N1CCOCC1 (stereo not given),2.8%
17,COc1ccccc1N1CCN(C(=O)CCS(=O)(=O)c2ccc3c(c2)NC(=O)C(C)S3)CC1 (stereo not given),-1.07%
18,COc1ccc(NS(=O)(=O)c2cc(C(=O)Nc3ccccc3C(=O)O)ccc2C)cc1,-3.94%
19,CC(=O)c1c(C)n(-c2ccc(C)cc2)c2ccc(O)cc12,-0.87%
20,Nc1nonc1-n1nnc(C(=O)N/N=C/c2c[nH]c3ccccc23)c1-c1ccccc1,34.1% (active)
21,Cc1ccc(NC(=O)N2CCC(c3nc4c(nnn4Cc4c(F)cccc4Cl)c(=O)[nH]3)CC2)cc1,4.6%
22,Cc1ccc(N(C(=O)C(F)(F)F)C(C(=O)NC2CCCCC2)c2ccncc2)cc1C (stereo not given),3.24%
23,Cc1ccc(-c2csc(-c3cc(C)on3)n2)cc1,-0.04%
